Structures are written as SMILES. In all, about 360,000 compounds went through this assay and about 17,000 (4.7%) were called active. About 5% were inconclusive and are not listed. No stated cut-off is given here; in the data, active means activity change below about -50%; inconclusive means mostly about -30% to -49%; inactive means weaker than that. Shown is part of a subset that was picked to be rich in actives.
On the % scale 0 is the no-effect control and ±100 the full control effect.

This assay is described as follows: qHTS for Inhibitors of Inflammasome Signaling: IL-1-beta AlphaLISA Primary Screen. As to conditions: THP-1 LPS/ATP IL-1B secretion, 16 h; at 57.5 µM, active compounds read low. Put shortly: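 Secreted IL-1B measured by AlphaLISA bead assay after 16 h compound exposure of THP-1 cells; compounds (final up to 57.5 uM) added 1 h before LPS (250 ng/mL) and ATP (1.25 mM) stimulation; lower signal means less secretion.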
A general note: Quantitative high-throughput screening tests each substance at several concentrations.
As for `O=C1NC[C@@H](CCCCN2CCN(CCc3ccc(O)cc3)C(=O)C2=O)N(CC2CCCCC2)C1=O`, the activity change was 24.5% (inactive). With `O=C(c1ccc(N2CCOCC2)c([N+](=O)[O-])c1)N1CCN(S(=O)(=O)c2cccs2)CC1`, the activity change was -0.922% (inactive). For the compound `COC(=O)COc1cccc2c(=O)n(CC(=O)NCc3ccccc3)ccc12`, the activity change is -57.4% (active). `O=C(/C=C/c1cccc(C(F)(F)F)c1)N1CCN(c2ccccn2)CC1`: the activity change is -95.2% (active).

On to `COc1ccc(OC)c(C(=O)NC2CCCc3c2cnn3-c2cc(C)cc(C)c2)c1` (centres undefined), for which the activity change was -20.1% (inactive). Consider `CCN(CC(=O)Nc1ccc(NC(C)=O)cc1)C(=O)C1CC(=O)N(c2ccc3c(c2)OCCO3)C1` (centres undefined), for which the activity change is -4.3% (inactive). In the case of `O=c1c2ccccc2oc2nc(C3CCCCC3)n(Cc3ccco3)c(=O)c12`, the activity change is -16.6% (inactive).

Turning to `CCCN(CCC)c1nc2c(C)cccn2c(=O)c1/C=C1/SC(=S)N(Cc2ccco2)C1=O`, the activity change was 8.74% (inactive).

`COc1ccc(/C=C/C(=O)c2cc(Br)ccc(=O)c2O)cc1`: the activity change was -2.15% (inactive). Under `CC(C)OCC(O)CN1CCN(C(c2ccccc2)c2ccccc2)CC1` (centres undefined) stands -6.29% (inactive); under `CC(=O)Nc1ccc(NC(=O)COc2ccc(-c3ccccc3)cc2)cc1`, -15.4% (inactive). Under `COc1cc2cc(C(=O)N/N=C/c3cccc(OC)c3OC)[nH]c2cc1OC` stands -70% (active). For `O=C(/C=C/c1ccccc1)c1ccccc1O`, the activity change was -85.5% (active). Under `COc1ccc(CNC2CCCCC2)cc1` stands -4.21% (inactive); under `Cc1cccc(-n2c(=O)c3c(C)c(C)sc3n(CC(N)=O)c2=O)c1`, 16.6% (inactive). For `CCCCNC(=O)C(C)N(CCN(C)C)C(=O)CCCCCN1C(=O)NC(c2ccc(Cl)cc2)C(C(=O)OCc2ccccc2)=C1C` (centres undefined), the activity change is -52.2% (active). Consider `C=C(C)COc1ccc(-c2ncncc2-c2ccc(OC)cc2)c(O)c1`, for which the activity change is -58.4% (active).

For `CC(=O)c1ccccc1NC(=O)COC(=O)C1COc2ccccc2O1` (centres undefined), the activity change is 22.8% (inactive). With `CC(C)c1ccc(N2CC(C(=O)Nc3nccs3)CC2=O)cc1` (centres undefined), the activity change was -0.66% (inactive). Under `Cc1ccc(CCN2CC(C(=O)O)CC2=O)cc1` (centres undefined) stands -6.28% (inactive); under `C/C(=N/N1CCN(Cc2cccc3ccccc23)CC1)c1cccnc1`, 0% (inactive); under `COc1ccc(CN2C(=O)C(CC(=O)NCc3cccc4ccccc34)CC(C(=O)N3CCOCC3)=C2C)cc1` (centres undefined), -5.05% (inactive). In the case of `Cc1cccc2[nH]c(CN(C)C(=O)C3CCC(=O)N(CCc4ccccc4)C3)nc12` (centres undefined), the activity change is 0% (inactive). As for `Cc1ccc([C@H]2N[C@]3(CCCN(Cc4ccccc4)C3=O)[C@H]3C(=O)N(Cc4ccccc4)C(=O)[C@@H]23)cc1`, the figure is 19.2% (inactive); as for `Cc1cc(OC(=O)c2ccccc2)c([N+](=O)[O-])c(=O)[nH]1`, -9.86% (inactive). Under `S=C(NN=Cc1ccccn1)Nc1ccccn1` stands 68.2% (inactive). On to `O=c1c2c(nc3n1CCCCC3)sc1c(O)cccc12`, for which the activity change is 24.7% (inactive).

Regarding `C[C@H]1CN([C@@H](C)CO)C(=O)CCCn2cc(nn2)CO[C@@H]1CN(C)S(=O)(=O)c1cccc(C#N)c1`, the activity change was 12.5% (inactive). With `Cn1c(=O)c2cc(NC(=O)NCCc3cccs3)ccc2n1Cc1cccc(C(F)(F)F)c1`, the activity change is 1.3% (inactive).

The values above are taken from PubChem BioAssay AID743279 (National Center for Advancing Translational Sciences (NCATS), 2014).
